Test results: PubChem BioAssay (Tox21)
Inconclusive results are not listed. Active and inactive are the calls of the source. Unless noted, calls come from the whole dose curve.

Legend:
[1] = Nuclear factor erythroid 2-related factor 2/antioxidant responsive element (Nrf2/ARE) small molecule agonists: qHTS cell viability counter screen in human keratinocytes (AID 1919968; active = well fitted curve in the direction sought with a large enough effect in the repeat runs; an effect the other way counts as inactive or inconclusive; note: nearly all actives have a fitted effect of over 55% in size)
Method in brief: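 After a 5 h attachment period, ARE-reporter keratinocytes were dosed with compounds in DMSO and then cultured 23 h at 37 C. Cell viability came from CellTiter-Fluor signal read after a further 1 h.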

[2] = Nuclear factor erythroid 2-related factor 2/antioxidant responsive element (Nrf2/ARE) small molecule agonists: luciferase reporter gene qHTS assay in human keratinocytes (AID 1919969); note: nearly all actives have a fitted effect of over 35% in size; note: potency is the fitted concentration of half-maximal effect
[3] = molecular target: Gonadotropin-releasing hormone receptor (Homo sapiens) (UniProt P30968); test: Human gonadotropin-releasing hormone receptor (GnRHR) small molecule agonists, calcium flux assay in GnRHR-HEK293 cells (AID 1920063); note: nearly all actives have a fitted effect of over 35% in size
Method in brief: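 We seeded human GnRHR-expressing HEK293 cells for 18 hours, loaded them with calcium dye for an hour at 37 C, added test compounds, and recorded fluorescence intensity kinetically for three minutes.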

[4] = molecular target: KiSS-1 receptor (Homo sapiens) (UniProt Q969F8); test: Human kisspeptin (KISS1R) small molecule agonists, calcium flux assay in KISS1R-HEK293 cells (AID 1920064; active = well fitted curve in the direction sought with a large enough effect in the repeat runs; an effect the other way counts as inactive or inconclusive)
Method in brief: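 Kinetic calcium assay, 1 s sampling over 3 min at Ex/Em 480/540, in HEK293 cells engineered with human KISS1R; compounds delivered in DMSO after 1 h dye loading.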

[5] = G protein-coupled receptor (GPCR) small molecule agonists, calcium flux assay: HEK293 wild type cell line counter screen (AID 1920065)
Method in brief: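 Calcium-sensitive dye, loaded 1 h at 37 C into cells cultured 18 h, reports compound-evoked calcium release as fluorescence (Ex/Em 480/540), measured over 3 min. Agonist mode; 15-point titrations, triplicate.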

[6] = p53 small molecule agonists, cell-based qHTS assay with human liver microsomes (AID 1963577)
Method in brief: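 Cells carrying a p53-responsive bla reporter were rested 5 h (37 C, 5% CO2) before compound transfer. Human liver microsomes plus NADPH, 0.5 mg/mL final apiece, supplied metabolism during the 16 h 37 C exposure.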

[7] = p53 small molecule agonists, cell-based qHTS assay with rat liver microsomes (AID 1963578)
Method in brief: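 Fluorescence from a beta-lactamase reporter under a p53 response element was measured after cells had been incubated 16 h at 37 C with test compound and rat liver microsomes plus NADPH (0.5 mg/mL final each).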

[8] = p53 small molecule agonists, cell-based qHTS assay with human liver microsomes: qHTS cell viability counter screen (AID 1963579); note: nearly all actives have a fitted effect of over 45% in size
Method in brief: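 Seed p53RE-bla cells at 4,000 per well; incubate 5 h at 37 C; add compound, human liver microsomes and NADPH; incubate 16 h at 37 C; add CellTiter-Glo; after 30 min at room temperature, read luminescence.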

[9] = p53 small molecule agonists, cell-based qHTS assay with rat liver microsomes: qHTS cell viability counter screen (AID 1963580); note: nearly all actives have a fitted effect of over 45% in size
Method in brief: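 In HCT-116 cells carrying a p53 response element-bla reporter, compounds were metabolically activated in situ by rat liver microsomes with NADPH over 16 h. Cell ATP content then served as the cytotoxicity measure.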

[10] = p53 small molecule agonists, cell-based qHTS assay: qHTS cell viability counter screen (AID 1963581); note: nearly all actives have a fitted effect of over 45% in size
Method in brief: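 Following 5 h attachment, HCT-116 p53RE-bla cells took up compound for 16 h at 37 C; the reporter was read with B/G FRET substrate (2 h RT), and viability then via CellTiter-Glo ATP luminescence.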

[11] = p53 small molecule agonists, cell-based qHTS assay (AID 1963582; active = well fitted activation curve with a large enough effect in the signal ratio in the repeat runs, not every such curve was filed as active; the % refers to the signal ratio)
Method in brief: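 In this cell-based concentration-response screen, a p53 response element drives beta-lactamase; cells received DMSO-borne compounds after 5 h culture and were incubated a further 16 h before FRET substrate development.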

[12] = molecular target: 5-hydroxytryptamine receptor 2A (Homo sapiens) (UniProt P28223); test: 5-hydroxytryptamine receptor 2A (HTR2A) small molecule antagonists, cell-based qHTS assay (AID 1963586); note: nearly all actives have a fitted effect of over 45% in size
Method in brief: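 Antagonist-mode intracellular calcium assay: DOI (4 nM) added after 5 min compound pre-incubation at room temperature to dye-loaded HTR2A-CHO cells. Fluorescence followed for 3 min, sampled every second.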

[13] = molecular target: 5-hydroxytryptamine receptor 2A (Homo sapiens) (UniProt P28223); test: 5-hydroxytryptamine receptor 2A (HTR2A) small molecule agonists, cell-based qHTS assay (AID 1963587); note: nearly all actives have a fitted effect of over 30% in size
Method in brief: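 HTR2A-CHO cells, plated 18 h at 37 C/5% CO2, dye-loaded 1 h at 37 C; compounds in DMSO added by pin tool (agonist mode). Intracellular calcium flux read as kinetic fluorescence on FDSS over 2 min at 1 s intervals.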

[14] = molecular target: Muscarinic acetylcholine receptor M1 (Homo sapiens) (UniProt P11229); test: Cholinergic receptor muscarinic 1 (CHRM1) small molecule antagonists, cell-based qHTS assay (AID 1963588); note: nearly all actives have a fitted effect of over 40% in size
Method in brief: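 CHRM1-CHO calcium-flux assay, antagonist mode. Cells were seeded 18 h, dye-loaded 1 h at 37 C and given compound for 5 min at RT, then acetylcholine was added at 50nM. FDSS fluorescence was read 3 min; 15 concentrations, three runs.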

[15] = molecular target: Muscarinic acetylcholine receptor M1 (Homo sapiens) (UniProt P11229); test: Cholinergic receptor muscarinic 1 (CHRM1) small molecule agonists, cell-based qHTS assay (AID 1963589); note: nearly all actives have a fitted effect of over 35% in size
Method in brief: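 Measures agonist-induced intracellular calcium rise. Stable human CHRM1 CHO line, 1 h dye load at 37 C, compounds from DMSO, kinetic fluorescence read.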

[16] = cAMP Responsive Elements (CRE) small molecule agonists, cell-based qHTS assay (AID 1963590)
Method in brief: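 A CRE-responsive beta-lactamase reporter in HEK 293T cells was used. Treatment ran 3 h at 37 C; detection used LiveBLAzer B/G FRET substrate for 2 h at room temperature.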

[17] = cAMP Responsive Elements (CRE) small molecule antagonists, cell-based qHTS assay (AID 1963591; active = well fitted inhibition curve with a large enough effect in the signal ratio in the repeat runs, not every such curve was filed as active; the % refers to the signal ratio)
Method in brief: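 HEK293T cells carrying a CRE-driven beta-lactamase reporter receive compound and NKH477 (0.25 uM final) for 3 h. Fluorescence from LiveBLAzer B/G FRET substrate is read after 2 h at room temperature.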

[18] = molecular target: Beta-2 adrenergic receptor (Homo sapiens) (UniProt P07550); test: Adrenergic beta2 receptor (ADRB2) small molecule antagonists, cell-based qHTS assay (AID 1963592); note: series mostly up to about 92 µM; nearly all actives have a fitted effect of over 50% in size
Method in brief: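 Cells (CHO, stable ADRB2 overexpression) incubated 18-20hr at 37C; compounds added from DMSO; agonist mix (1nM isoproterenol, 100uM IBMX, 25uM Ro-20-1724) added; 0.5hr RT; d2-cAMP and anti-cAMP-cryptate added; 1hr RT; 665/615 nm read.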

[19] = molecular target: Beta-2 adrenergic receptor (Homo sapiens) (UniProt P07550); test: Adrenergic beta2 receptor (ADRB2) small molecule agonists, cell-based qHTS assay (AID 1963593);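 note: CHO cells stably overexpressing human ADRB2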
Method in brief: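 CHO cells stably over-expressing ADRB2 were plated overnight at 37C, then dosed with compounds plus a stimulation mix containing 100uM IBMX and 25uM Ro-20-1724 for 0.5hr at room temperature. cAMP was measured by HTRF competition, 1hr.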

[20] = molecular target: D(2) dopamine receptor (Homo sapiens) (UniProt P14416); test: Dopamine D2 receptor (DRD2) small molecule agonists, cell-based qHTS assay (AID 1963594); note: nearly all actives have a fitted effect of over 35% in size
Method in brief: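 HEK293 cells stably expressing DRD2 were cultured 24 h at 37 C, then given Ro20-1724 (0.1 mM final) and compounds for 10 min at room temperature. NKH477 (200nM) was then added for 30 min. cAMP was read by HTRF.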
% is set by controls: 0 for no effect and ±100 for the full control effect.

Beta-2 adrenergic receptor (Homo sapiens), sequence (P07550 whole entry, looked up): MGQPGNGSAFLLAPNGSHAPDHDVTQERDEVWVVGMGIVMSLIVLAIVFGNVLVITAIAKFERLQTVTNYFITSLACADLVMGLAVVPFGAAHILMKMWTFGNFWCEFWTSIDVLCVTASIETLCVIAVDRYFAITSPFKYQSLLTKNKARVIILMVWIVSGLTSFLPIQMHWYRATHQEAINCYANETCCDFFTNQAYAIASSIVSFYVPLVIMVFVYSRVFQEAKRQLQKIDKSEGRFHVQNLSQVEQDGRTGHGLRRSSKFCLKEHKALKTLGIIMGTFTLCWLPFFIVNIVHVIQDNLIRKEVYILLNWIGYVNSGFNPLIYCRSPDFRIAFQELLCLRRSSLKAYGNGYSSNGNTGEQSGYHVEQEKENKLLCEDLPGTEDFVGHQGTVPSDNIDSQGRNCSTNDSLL
Muscarinic acetylcholine receptor M1 (Homo sapiens), sequence (P11229 whole entry, looked up): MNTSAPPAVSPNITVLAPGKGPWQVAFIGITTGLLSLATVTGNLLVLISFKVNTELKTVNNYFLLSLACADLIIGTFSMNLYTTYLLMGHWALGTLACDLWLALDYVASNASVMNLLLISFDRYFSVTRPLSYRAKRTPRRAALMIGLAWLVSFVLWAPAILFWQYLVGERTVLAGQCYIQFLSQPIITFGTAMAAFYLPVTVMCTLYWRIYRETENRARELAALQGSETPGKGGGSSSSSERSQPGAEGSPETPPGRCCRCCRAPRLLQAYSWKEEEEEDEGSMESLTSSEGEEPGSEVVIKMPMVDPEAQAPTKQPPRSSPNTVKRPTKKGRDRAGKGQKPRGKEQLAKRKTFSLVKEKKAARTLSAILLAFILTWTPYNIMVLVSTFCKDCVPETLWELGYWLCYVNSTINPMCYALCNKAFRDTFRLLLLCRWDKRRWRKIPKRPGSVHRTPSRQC
KiSS-1 receptor (Homo sapiens), sequence (Q969F8 whole entry, looked up): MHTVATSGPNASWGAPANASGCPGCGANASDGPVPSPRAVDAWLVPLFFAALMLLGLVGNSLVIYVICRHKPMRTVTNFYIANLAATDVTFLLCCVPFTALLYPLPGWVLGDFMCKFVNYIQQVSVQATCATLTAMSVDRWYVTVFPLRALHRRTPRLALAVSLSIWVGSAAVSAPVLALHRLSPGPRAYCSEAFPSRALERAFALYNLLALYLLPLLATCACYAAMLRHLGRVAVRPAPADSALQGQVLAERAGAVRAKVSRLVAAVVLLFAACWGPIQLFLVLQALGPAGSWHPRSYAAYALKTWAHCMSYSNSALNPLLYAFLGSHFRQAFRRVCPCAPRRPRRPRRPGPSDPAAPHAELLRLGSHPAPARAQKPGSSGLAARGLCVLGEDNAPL
D(2) dopamine receptor (Homo sapiens), sequence (P14416 whole entry, looked up): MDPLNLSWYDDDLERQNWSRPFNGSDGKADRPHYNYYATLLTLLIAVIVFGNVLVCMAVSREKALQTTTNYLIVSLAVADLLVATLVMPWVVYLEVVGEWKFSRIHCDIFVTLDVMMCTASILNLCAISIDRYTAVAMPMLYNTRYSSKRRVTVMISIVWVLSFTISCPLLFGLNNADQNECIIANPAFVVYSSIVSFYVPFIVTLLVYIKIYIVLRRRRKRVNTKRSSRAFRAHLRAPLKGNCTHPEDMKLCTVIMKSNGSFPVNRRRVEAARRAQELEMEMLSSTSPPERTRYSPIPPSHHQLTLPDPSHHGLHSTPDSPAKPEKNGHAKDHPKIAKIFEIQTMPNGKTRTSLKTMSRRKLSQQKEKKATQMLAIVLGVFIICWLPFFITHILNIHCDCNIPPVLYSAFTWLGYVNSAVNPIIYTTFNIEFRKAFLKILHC
Gonadotropin-releasing hormone receptor (Homo sapiens), sequence (P30968 whole entry, looked up): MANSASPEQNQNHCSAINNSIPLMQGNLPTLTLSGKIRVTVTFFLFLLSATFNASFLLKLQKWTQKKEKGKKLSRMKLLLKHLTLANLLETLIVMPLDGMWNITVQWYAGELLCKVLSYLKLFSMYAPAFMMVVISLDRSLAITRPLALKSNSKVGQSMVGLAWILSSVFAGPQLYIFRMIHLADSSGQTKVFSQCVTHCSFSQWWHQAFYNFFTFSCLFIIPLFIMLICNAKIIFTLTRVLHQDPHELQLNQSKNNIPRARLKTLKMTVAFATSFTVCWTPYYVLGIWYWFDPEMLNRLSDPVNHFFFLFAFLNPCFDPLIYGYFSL
5-hydroxytryptamine receptor 2A (Homo sapiens), sequence (P28223 whole entry, looked up): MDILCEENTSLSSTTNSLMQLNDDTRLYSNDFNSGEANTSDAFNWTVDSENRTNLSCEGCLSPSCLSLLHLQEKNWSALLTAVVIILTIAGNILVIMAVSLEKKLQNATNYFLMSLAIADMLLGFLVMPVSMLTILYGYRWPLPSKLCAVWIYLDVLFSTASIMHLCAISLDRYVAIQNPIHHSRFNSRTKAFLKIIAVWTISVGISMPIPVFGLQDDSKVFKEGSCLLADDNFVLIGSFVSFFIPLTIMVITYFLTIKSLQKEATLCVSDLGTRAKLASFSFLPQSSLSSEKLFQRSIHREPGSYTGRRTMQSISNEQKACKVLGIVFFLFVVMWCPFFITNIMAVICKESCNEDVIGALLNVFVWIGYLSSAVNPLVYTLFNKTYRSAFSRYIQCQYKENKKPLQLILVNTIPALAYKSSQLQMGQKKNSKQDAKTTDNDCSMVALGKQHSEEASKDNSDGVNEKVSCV

N[C@@H](CSSC[C@H](N)C(=O)O)C(=O)O
active: Potency [2] 0.376 µM
inactive: activity change, negative = cytotoxicity [1] -0.627% [at 0.349 µM] | activity change [3] 1.59% [at 0.217 µM, stronger effect = higher value] | activation [4] -0.737% [at 0.29 µM] | activation [5] -0.257% [at 0.217 µM] | activation [6] 0.648% [at 0.249 µM] | activation [7] -1.5% [at 0.249 µM] | activity change, negative = cytotoxicity [8] 1.19% [at 0.249 µM] | activity change, negative = cytotoxicity [9] -2.37% [at 0.249 µM] | activity change, negative = cytotoxicity [10] 0.512% [at 0.249 µM] | activation [11] 2.6% [at 0.249 µM] | activity, negative = inhibition [12] -6.07% [at 0.233 µM] | activation [13] 4.74% [at 0.292 µM] | activity, negative = inhibition [14] 11.3% [at 0.232 µM] | activation [15] 1.52% [at 0.29 µM] | activation [16] 0.0077% [at 0.349 µM] | activity change, negative = inhibition [17] -2.16% [at 0.349 µM] | activity change, negative = inhibition [18] 8.85% [at 0.349 µM] | activation [19] -18.9% [at 0.349 µM] | activation [20] -4.71% [at 0.349 µM]

COc1ccc(Br)c(C)c1
inactive: Potency [1] | Potency [2] | Potency [3] | Potency [4] | Potency [5] | Potency [6] | Potency [7] | Potency [8] | Potency [9] | Potency [10] | Potency [11] | Potency [12] | Potency [13] | Potency [14] | Potency [15] | Potency [16] | Potency [17] | Potency [18] | Potency [19] | Potency [20]

C=C(C)[C@@H]1CCC2=CCC[C@@H](C)[C@]2(C)C1
inactive: Potency [1] | Potency [2] | Potency [3] | Potency [4] | Potency [5] | Potency [6] | Potency [7] | Potency [8] | Potency [9] | Potency [10] | Potency [11] | Potency [12] | Potency [13] | Potency [14] | Potency [15] | Potency [16] | Potency [17] | Potency [18] | Potency [19] | Potency [20]

CCC(C)(C)C1CCC(=O)CC1
inactive: Potency [1] | Potency [2] | Potency [3] | Potency [4] | Potency [5] | Potency [6] | Potency [7] | Potency [8] | Potency [9] | Potency [10] | Potency [11] | Potency [12] | Potency [13] | Potency [14] | Potency [15] | Potency [16] | Potency [17] | Potency [18] | Potency [19] | Potency [20]

CN(C(=O)c1c(O)c2ccccc2n(C)c1=O)c1ccccc1
inactive: Potency [1] | Potency [2] | Potency [3] | Potency [4] | Potency [5] | Potency [6] | Potency [7] | Potency [8] | Potency [9] | Potency [10] | Potency [11] | Potency [12] | Potency [13] | Potency [14] | Potency [15] | Potency [16] | Potency [17] | Potency [18] | Potency [19] | Potency [20]

CC(=O)N(c1onc(C)c1C)S(=O)(=O)c1ccc(N)cc1
inactive: Potency [1] | Potency [2] | Potency [3] | Potency [4] | Potency [5] | Potency [6] | Potency [7] | Potency [8] | Potency [9] | Potency [10] | Potency [11] | Potency [12] | Potency [13] | Potency [14] | Potency [15] | Potency [16] | Potency [17] | Potency [18] | Potency [19] | Potency [20]

CC(C)C(=O)OCCOc1ccccc1
inactive: Potency [1] | Potency [2] | Potency [3] | Potency [4] | Potency [5] | Potency [6] | Potency [7] | Potency [8] | Potency [9] | Potency [10] | Potency [11] | Potency [12] | Potency [13] | Potency [14] | Potency [15] | Potency [16] | Potency [17] | Potency [18] | Potency [19] | Potency [20]
